Experimental data from ChEMBL document CHEMBL1961873, “Compounds: GSK PKIS; Assays: Nanosyn kinase panel” (2012).

Experiments:
[1] = molecular target: 5'-AMP-activated protein kinase catalytic subunit alpha-2 (Homo sapiens) (UniProt P54646); conditions: at 1 µM
[2] = molecular target: T1, NUAK family SNF1-like kinase 1 (Homo sapiens) (UniProt O60285); conditions: at 0.1 µM
T1 sequence (whole entry): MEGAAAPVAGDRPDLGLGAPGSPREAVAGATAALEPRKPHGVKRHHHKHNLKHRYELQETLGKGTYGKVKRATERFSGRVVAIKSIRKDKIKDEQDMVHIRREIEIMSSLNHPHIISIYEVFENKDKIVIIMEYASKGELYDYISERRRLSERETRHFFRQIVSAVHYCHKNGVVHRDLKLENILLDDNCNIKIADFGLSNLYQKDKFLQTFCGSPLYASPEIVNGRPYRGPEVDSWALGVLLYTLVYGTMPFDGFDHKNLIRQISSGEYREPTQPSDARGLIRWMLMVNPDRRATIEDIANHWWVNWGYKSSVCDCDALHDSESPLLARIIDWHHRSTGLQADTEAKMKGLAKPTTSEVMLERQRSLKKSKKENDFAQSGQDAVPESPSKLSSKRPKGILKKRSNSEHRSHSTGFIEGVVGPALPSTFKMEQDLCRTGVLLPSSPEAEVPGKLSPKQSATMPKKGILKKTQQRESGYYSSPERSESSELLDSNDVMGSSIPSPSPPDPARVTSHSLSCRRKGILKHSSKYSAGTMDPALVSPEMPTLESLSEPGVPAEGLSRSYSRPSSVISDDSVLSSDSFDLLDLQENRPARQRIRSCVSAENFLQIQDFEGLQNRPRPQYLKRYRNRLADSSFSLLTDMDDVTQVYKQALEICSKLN

[3] = molecular target: T1, NUAK family SNF1-like kinase 1 (Homo sapiens); conditions: at 1 µM
[4] = molecular target: T2, Serine/threonine-protein kinase BRSK1 (Homo sapiens) (UniProt Q8TDC3); conditions: at 0.1 µM
T2 sequence (whole entry): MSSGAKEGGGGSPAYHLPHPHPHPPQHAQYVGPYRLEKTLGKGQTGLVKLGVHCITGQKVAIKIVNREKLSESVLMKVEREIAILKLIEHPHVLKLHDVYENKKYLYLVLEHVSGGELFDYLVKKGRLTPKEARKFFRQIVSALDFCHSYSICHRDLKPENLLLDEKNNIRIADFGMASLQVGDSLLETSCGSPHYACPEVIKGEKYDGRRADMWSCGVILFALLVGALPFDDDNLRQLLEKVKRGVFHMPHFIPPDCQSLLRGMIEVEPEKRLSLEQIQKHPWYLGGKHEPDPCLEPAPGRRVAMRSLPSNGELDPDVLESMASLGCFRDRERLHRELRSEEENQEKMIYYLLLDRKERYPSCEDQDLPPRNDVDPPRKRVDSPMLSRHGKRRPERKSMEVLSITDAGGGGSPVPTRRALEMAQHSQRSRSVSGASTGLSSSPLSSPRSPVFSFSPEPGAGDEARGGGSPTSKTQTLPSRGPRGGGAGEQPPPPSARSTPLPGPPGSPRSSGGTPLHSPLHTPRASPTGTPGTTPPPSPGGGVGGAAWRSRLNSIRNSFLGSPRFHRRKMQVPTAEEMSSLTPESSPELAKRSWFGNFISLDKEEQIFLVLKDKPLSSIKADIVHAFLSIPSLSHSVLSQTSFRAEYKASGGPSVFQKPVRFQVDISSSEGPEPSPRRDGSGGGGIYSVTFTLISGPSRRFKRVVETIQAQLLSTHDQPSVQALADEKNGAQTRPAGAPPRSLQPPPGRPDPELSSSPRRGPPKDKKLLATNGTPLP

[5] = molecular target: T2, Serine/threonine-protein kinase BRSK1 (Homo sapiens); conditions: at 1 µM
[6] = molecular target: T3, Serine/threonine-protein kinase BRSK2 (Homo sapiens) (UniProt Q8IWQ3); conditions: at 0.1 µM
T3 sequence (whole entry): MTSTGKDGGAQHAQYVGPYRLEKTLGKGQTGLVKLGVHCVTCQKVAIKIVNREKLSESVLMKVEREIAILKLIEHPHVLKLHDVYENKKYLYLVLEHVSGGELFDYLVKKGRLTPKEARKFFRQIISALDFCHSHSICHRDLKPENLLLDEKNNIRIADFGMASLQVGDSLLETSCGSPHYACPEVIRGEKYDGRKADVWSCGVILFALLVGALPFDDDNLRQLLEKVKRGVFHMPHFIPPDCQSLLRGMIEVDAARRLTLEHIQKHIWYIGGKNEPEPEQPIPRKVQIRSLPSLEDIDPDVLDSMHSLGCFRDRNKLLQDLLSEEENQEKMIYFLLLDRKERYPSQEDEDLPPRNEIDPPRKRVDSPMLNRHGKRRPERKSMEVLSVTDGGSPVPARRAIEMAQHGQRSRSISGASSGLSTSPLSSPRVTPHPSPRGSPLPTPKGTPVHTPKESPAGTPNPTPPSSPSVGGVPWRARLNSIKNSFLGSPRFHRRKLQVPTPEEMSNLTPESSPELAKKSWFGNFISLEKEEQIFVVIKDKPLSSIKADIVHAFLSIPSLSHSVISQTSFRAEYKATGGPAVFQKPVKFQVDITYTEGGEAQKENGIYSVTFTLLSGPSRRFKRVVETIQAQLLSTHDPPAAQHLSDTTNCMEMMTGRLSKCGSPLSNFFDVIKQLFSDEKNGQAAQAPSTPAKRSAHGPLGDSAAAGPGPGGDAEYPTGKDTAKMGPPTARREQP

[7] = molecular target: T3, Serine/threonine-protein kinase BRSK2 (Homo sapiens); conditions: at 1 µM
[8] = molecular target: Calcium/calmodulin-dependent protein kinase type 1D (Homo sapiens) (UniProt Q8IU85); conditions: at 0.1 µM
[9] = molecular target: Calcium/calmodulin-dependent protein kinase type 1D (Homo sapiens) (UniProt Q8IU85); conditions: at 1 µM
[10] = molecular target: Calcium/calmodulin-dependent protein kinase type II subunit alpha (Homo sapiens) (UniProt Q9UQM7); conditions: at 0.1 µM
[11] = molecular target: Calcium/calmodulin-dependent protein kinase type II subunit alpha (Homo sapiens) (UniProt Q9UQM7); conditions: at 1 µM
[12] = molecular target: Calcium/calmodulin-dependent protein kinase type II subunit delta (Homo sapiens) (UniProt Q13557); conditions: at 0.1 µM
[13] = molecular target: Calcium/calmodulin-dependent protein kinase type II subunit delta (Homo sapiens) (UniProt Q13557); conditions: at 1 µM
[14] = molecular target: T4, Calcium/calmodulin-dependent protein kinase type IV (Homo sapiens) (UniProt Q16566); conditions: at 0.1 µM
T4 sequence (whole entry): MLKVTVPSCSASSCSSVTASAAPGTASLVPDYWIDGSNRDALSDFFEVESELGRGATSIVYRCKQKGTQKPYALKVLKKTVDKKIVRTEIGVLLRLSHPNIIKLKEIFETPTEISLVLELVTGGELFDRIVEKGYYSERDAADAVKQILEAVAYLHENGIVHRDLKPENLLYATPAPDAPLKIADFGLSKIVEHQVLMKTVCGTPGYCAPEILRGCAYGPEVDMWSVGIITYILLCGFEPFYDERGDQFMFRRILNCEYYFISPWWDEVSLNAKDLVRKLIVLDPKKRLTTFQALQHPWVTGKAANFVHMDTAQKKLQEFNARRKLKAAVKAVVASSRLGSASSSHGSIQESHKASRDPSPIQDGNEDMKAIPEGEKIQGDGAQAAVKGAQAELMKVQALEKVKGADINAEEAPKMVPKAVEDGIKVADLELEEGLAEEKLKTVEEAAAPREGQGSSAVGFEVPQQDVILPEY

[15] = molecular target: T4, Calcium/calmodulin-dependent protein kinase type IV (Homo sapiens); conditions: at 1 µM
[16] = molecular target: T5, Serine/threonine-protein kinase Chk1 (Homo sapiens) (UniProt O14757); conditions: at 0.1 µM
T5 sequence (whole entry): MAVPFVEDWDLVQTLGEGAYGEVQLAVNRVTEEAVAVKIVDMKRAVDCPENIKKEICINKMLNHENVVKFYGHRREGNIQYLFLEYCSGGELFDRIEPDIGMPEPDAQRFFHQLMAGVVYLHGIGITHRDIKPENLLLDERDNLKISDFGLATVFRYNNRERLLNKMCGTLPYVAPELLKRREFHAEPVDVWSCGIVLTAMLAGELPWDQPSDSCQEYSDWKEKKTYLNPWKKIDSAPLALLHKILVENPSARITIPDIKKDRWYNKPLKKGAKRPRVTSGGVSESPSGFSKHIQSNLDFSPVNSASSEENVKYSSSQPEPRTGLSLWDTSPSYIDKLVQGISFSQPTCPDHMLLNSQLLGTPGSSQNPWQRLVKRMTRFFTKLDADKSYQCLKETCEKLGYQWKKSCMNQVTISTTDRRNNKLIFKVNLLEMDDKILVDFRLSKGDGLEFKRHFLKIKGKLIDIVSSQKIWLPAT

[17] = molecular target: T5, Serine/threonine-protein kinase Chk1 (Homo sapiens); conditions: at 1 µM
[18] = molecular target: Serine/threonine-protein kinase Chk2 (Homo sapiens) (UniProt O96017); conditions: at 0.1 µM
[19] = molecular target: Serine/threonine-protein kinase Chk2 (Homo sapiens) (UniProt O96017); conditions: at 1 µM
[20] = molecular target: Death-associated protein kinase 1 (Homo sapiens) (UniProt P53355); conditions: at 0.1 µM;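 also: reported figure is the mean inhibition of DAPK1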
Death-associated protein kinase 1 (Homo sapiens), sequence (P53355 whole entry, looked up): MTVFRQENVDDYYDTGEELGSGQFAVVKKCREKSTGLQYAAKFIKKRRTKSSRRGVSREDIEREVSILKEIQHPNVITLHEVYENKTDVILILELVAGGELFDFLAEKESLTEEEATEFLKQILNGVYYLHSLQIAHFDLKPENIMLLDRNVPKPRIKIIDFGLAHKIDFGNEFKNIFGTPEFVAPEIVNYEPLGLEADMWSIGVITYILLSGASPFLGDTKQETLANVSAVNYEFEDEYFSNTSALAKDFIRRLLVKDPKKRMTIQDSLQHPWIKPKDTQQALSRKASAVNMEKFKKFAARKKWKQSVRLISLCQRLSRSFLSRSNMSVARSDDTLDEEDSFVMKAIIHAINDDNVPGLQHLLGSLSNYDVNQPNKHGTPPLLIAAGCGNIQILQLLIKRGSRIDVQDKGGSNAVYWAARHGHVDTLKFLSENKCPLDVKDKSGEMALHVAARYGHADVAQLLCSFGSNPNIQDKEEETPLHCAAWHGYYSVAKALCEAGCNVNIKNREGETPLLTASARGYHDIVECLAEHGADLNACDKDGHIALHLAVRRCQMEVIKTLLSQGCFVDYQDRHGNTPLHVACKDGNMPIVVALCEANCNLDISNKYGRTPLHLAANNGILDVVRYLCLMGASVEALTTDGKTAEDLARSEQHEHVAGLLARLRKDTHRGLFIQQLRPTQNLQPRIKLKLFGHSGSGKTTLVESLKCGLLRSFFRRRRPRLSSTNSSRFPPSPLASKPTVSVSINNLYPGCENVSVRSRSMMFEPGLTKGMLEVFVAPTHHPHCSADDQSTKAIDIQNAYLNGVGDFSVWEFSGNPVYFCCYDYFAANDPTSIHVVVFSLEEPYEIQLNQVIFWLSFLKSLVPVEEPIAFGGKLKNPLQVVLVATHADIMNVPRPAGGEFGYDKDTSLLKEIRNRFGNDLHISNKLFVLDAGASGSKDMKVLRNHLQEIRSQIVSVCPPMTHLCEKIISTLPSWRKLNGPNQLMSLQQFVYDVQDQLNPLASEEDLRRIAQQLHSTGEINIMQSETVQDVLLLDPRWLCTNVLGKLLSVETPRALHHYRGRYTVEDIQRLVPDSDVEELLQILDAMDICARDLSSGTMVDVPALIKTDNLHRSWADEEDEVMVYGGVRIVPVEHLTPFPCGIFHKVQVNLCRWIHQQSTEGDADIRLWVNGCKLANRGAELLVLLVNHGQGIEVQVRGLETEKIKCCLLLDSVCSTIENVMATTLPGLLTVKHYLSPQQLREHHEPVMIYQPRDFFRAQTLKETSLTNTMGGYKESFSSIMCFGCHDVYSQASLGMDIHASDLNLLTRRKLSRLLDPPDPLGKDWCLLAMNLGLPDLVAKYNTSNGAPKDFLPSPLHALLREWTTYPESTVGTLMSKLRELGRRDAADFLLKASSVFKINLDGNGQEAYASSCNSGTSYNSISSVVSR

Calcium/calmodulin-dependent protein kinase type II subunit delta (Homo sapiens), sequence (Q13557 whole entry): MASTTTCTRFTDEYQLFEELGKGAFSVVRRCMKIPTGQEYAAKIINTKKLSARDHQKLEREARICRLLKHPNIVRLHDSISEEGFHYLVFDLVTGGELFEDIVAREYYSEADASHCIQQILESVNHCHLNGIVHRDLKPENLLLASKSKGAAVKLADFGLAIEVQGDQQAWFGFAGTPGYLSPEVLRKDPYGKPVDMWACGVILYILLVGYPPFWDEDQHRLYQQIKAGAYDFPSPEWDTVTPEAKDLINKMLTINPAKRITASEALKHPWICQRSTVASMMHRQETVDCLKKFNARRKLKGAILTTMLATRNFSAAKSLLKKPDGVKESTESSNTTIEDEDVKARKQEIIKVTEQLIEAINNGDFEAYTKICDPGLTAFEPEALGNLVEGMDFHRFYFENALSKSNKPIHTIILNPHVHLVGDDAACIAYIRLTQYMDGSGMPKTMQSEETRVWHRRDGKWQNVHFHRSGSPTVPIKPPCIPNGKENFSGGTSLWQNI
Serine/threonine-protein kinase Chk2 (Homo sapiens), sequence (O96017 whole entry): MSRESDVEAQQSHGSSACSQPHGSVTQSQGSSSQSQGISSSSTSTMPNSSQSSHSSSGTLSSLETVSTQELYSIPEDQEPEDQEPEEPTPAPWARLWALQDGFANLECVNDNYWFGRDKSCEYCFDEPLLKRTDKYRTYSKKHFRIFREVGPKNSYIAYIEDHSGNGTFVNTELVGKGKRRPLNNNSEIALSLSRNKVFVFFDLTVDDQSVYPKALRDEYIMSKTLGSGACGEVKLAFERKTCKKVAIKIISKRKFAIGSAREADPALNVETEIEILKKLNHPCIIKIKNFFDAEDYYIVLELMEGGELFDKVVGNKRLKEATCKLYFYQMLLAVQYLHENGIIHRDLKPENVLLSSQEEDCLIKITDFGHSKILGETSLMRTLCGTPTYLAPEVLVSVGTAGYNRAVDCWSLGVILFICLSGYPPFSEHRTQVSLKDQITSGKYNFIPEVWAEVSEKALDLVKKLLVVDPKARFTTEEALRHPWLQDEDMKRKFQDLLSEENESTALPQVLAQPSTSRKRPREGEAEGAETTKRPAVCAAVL
Calcium/calmodulin-dependent protein kinase type 1D (Homo sapiens), sequence (Q8IU85 whole entry, looked up): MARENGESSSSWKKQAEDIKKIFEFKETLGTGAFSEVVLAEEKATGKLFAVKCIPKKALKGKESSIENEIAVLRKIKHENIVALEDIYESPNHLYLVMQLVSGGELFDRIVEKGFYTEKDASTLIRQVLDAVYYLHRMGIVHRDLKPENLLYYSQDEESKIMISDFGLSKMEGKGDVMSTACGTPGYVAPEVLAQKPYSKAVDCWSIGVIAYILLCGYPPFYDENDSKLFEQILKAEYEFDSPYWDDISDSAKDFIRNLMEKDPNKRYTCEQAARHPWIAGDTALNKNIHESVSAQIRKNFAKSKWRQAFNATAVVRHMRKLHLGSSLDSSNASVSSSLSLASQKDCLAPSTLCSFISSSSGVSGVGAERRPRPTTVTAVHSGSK
5'-AMP-activated protein kinase catalytic subunit alpha-2 (Homo sapiens), sequence (P54646 whole entry, looked up): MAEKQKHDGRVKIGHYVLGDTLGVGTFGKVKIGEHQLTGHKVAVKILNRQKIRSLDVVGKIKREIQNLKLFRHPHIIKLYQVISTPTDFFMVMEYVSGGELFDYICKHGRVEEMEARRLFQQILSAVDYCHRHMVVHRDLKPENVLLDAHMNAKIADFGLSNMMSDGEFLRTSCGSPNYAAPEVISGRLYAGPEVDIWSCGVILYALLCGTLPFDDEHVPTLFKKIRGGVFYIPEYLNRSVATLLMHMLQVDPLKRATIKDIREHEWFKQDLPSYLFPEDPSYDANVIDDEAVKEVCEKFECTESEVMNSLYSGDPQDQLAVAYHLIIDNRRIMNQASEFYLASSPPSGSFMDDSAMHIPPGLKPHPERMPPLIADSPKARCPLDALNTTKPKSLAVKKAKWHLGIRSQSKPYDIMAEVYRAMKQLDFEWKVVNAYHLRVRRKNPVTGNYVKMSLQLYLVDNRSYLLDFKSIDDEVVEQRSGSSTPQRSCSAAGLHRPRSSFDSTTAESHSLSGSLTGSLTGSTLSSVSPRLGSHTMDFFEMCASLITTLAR
Calcium/calmodulin-dependent protein kinase type II subunit alpha (Homo sapiens), sequence (Q9UQM7 whole entry): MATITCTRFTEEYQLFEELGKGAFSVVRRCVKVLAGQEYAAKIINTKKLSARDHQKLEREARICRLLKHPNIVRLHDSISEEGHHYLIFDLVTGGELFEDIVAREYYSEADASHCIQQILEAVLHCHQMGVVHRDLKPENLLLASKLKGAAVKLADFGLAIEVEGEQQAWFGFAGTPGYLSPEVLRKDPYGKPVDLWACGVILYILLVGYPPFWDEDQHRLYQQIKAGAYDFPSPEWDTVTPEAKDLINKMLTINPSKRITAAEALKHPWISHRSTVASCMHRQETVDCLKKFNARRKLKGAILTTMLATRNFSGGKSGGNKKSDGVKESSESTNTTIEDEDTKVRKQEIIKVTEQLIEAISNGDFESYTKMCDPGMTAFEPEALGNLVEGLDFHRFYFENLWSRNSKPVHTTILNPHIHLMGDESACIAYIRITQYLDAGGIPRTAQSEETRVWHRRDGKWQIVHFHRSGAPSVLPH

| SMILES | inhibition [1] [%] | inhibition [2] [%] | inhibition [3] [%] | inhibition [4] [%] | inhibition [5] [%] | inhibition [6] [%] | inhibition [7] [%] | inhibition [8] [%] | inhibition [9] [%] | inhibition [10] [%] | inhibition [11] [%] | inhibition [12] [%] | inhibition [13] [%] | inhibition [14] [%] | inhibition [15] [%] | inhibition [16] [%] | inhibition [17] [%] | inhibition [18] [%] | inhibition [19] [%] | inhibition [20] [%] |
| --- | --- | --- | --- | --- | --- | --- | --- | --- | --- | --- | --- | --- | --- | --- | --- | --- | --- | --- | --- | --- |
| CC1=C(C(=O)Nc2ccc3[nH]nc(C)c3c2)C(c2ccc(C(F)(F)F)cc2)CC(=O)N1 (stereo not given) | 7.41 | 6.8 | 31.1 | 4.32 | 21.3 | 6.42 | 32.6 | 0.54 | 2.58 | 1.45 | 2.9 | 1.76 | 4.44 | 0.07 | 0.57 | 2.48 | 2.75 | 1.95 | 6.02 | 3.37 |
| O=C(O[C@H]1CN[C@H](C#Cc2cc3ncnc(Nc4ccc(OCc5cccc(F)c5)c(Cl)c4)c3s2)C1)N1CCOCC1 | 2.14 | 0.4 | 0.97 | -0.35 | 1.81 | 2.06 | 3.32 | -0.02 | -0.12 | 2.9 | 3.21 | 3.54 | 2.65 | -1.14 | -3.95 | -1.89 | -1.17 | -1.01 | 2.28 | -1.79 |
| COc1cc(Nc2ncc(-c3ccccc3)o2)cc(OC)c1 | 8.23 | 5.89 | 32.7 | -1.27 | 8.79 | 2.68 | 7.23 | -0.33 | -0.66 | 2.98 | 1.52 | 3.94 | 7.34 | -1.03 | -1.65 | 1.69 | 0.7 | 4.6 | 5.38 | 2.51 |
| CCn1c(-c2nonc2N)nc2cncc(C(=O)NCCNC)c21 | 4.46 | -0.78 | 2.03 | 0.66 | 6.23 | 2.51 | 9.29 | -0.23 | 0.83 | 2.44 | -0.37 | 3.51 | 6.88 | -2.59 | 0.71 | 2.97 | -0.23 | 4.63 | 5.44 | 3.2 |
| O=C(Nc1n[nH]c2nnc(-c3cccnc3)cc12)C1CC1 | 0.41 | 1.34 | 0.53 | -0.56 | -3.34 | 0.35 | 1.6 | 0.85 | 0.89 | -1.44 | 1.88 | -1.25 | 1.45 | 1.28 | 0.43 | 0.7 | -2.5 | -1.27 | -0.14 | -1.32 |
| N#Cc1ccc2c(-c3ccnc(NC4CC4)n3)c(-c3ccc(F)cc3)nn2c1 | 1.42 | -1.39 | -2.95 | -0.28 | -0.2 | -0.61 | 1.09 | -0.16 | 0.14 | -0.56 | -1.71 | 0.13 | -1.01 | 0.17 | -2.53 | -1.96 | -0.86 | -0.32 | 0.27 | 1.33 |
